Data taken from PubChem BioAssay (NCATS).
Several values for one entry are separate records, joined by “and”; a condition that tells them apart may be missing. Equal entries are not always repeated. Inconclusive results are not listed. Activity calls are given as the source filed them. Calls follow the shape of the dose curve; as a rule, active = well fitted curve in the direction sought with a large enough effect; inconclusive = small, poorly fitted or top-dose-only effect, or another doubt; inactive = no such curve, though single readings can be large; an effect the other way counts as inactive or inconclusive.

What was measured:
HEK293 = experiment: Cytotoxic Profiling of Annotated Libraries Using Quantitative High-Throughput Screening (AID 1296008); conditions: Five cell lines viability, CellTiter-Glo ATP luminescence, 48-72 h; max response: active compounds read low; also: nearly all actives have a fitted effect of over 60% in size; also: potency is read from the fitted curve at half-maximal effect
How it was run: (§1)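 Compounds were pin-transferred onto cells and incubated 48 or 72 hr at 37 degree Celsius, 95% humidity. CellTiter-Glo was added, plates sat 10 min at room temperature, then ATP-coupled luminescence was imaged as the viability read-out.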

KB-3-1 = experiment: as above; conditions: Five cell lines viability, CellTiter-Glo ATP luminescence, 48-72 h; max response: active compounds read low
How it was run: as §1

MCC-13 = experiment: qHTS assay to identify novel small-molecules to repurpose for Merkel cell carcinoma treatment (AID 1296009); conditions: MCC and control cell lines, CellTiter-Glo viability, 72 h; series mostly up to 46 µM; also: nearly all actives have a fitted effect of over 60% in size; also: potency is read from the fitted curve at half-maximal effect
How it was run: (§2)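 Viability readout: ATP luminescence (CellTiter-Glo) after 72 hr drug exposure at 37 degree celsius. Dose-response format was 8 points for NPC and 11 points for MIPE; data normalized to in-plate controls.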

MKL-1 = experiment: as above; conditions: MCC and control cell lines, CellTiter-Glo viability, 72 h; series mostly up to 46 µM
How it was run: as §2

MKL-2 = experiment: as above; conditions: MCC and control cell lines, CellTiter-Glo viability, 72 h; series mostly up to 46 µM
How it was run: as §2

WaGa = experiment: as above; conditions: MCC and control cell lines, CellTiter-Glo viability, 72 h; series mostly up to 46 µM
How it was run: as §2

HaCat [1] = experiment: Cytotoxic Profiling of Annotated Libraries Using Quantitative High-Throughput Screening (AID 1296008); conditions: Five cell lines viability, CellTiter-Glo ATP luminescence, 48-72 h; max response: active compounds read low; also: nearly all actives have a fitted effect of over 60% in size; also: potency is read from the fitted curve at half-maximal effect
How it was run: as §1

NIH3T3 = experiment: as above; conditions: Five cell lines viability, CellTiter-Glo ATP luminescence, 48-72 h; max response: active compounds read low
How it was run: as §1

MCC-26 = experiment: qHTS assay to identify novel small-molecules to repurpose for Merkel cell carcinoma treatment (AID 1296009); conditions: MCC and control cell lines, CellTiter-Glo viability, 72 h; series mostly up to 46 µM; also: nearly all actives have a fitted effect of over 60% in size; also: potency is read from the fitted curve at half-maximal effect
How it was run: as §2

UISO = experiment: as above; conditions: MCC and control cell lines, CellTiter-Glo viability, 72 h; series mostly up to 46 µM
How it was run: as §2

C33A = experiment: Primary qHTS to identify gynecologic anti-cancer compounds using libraries of approved drugs and bioactive compounds (AID 1345084); conditions: Gynecologic cancer cell panel viability, ATPlite luminescence, 48 h; series mostly up to 57.5 µM; also: nearly all actives have a fitted effect of over 55% in size
How it was run: (§3)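 Measured: luminescence after ATPlite addition (15 min, RT). Exposure: 48 h, 37 C, 5% CO2.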

CAOV3 = experiment: as above; conditions: Gynecologic cancer cell panel viability, ATPlite luminescence, 48 h; series mostly up to 57.5 µM
How it was run: as §3

CASKI = experiment: as above; conditions: Gynecologic cancer cell panel viability, ATPlite luminescence, 48 h; series mostly up to 57.5 µM
How it was run: as §3

Es-2 = experiment: as above; conditions: Gynecologic cancer cell panel viability, ATPlite luminescence, 48 h; series mostly up to 57.5 µM
How it was run: as §3

HeLa = experiment: as above; conditions: Gynecologic cancer cell panel viability, ATPlite luminescence, 48 h; series mostly up to 57.5 µM
How it was run: as §3

Hek293T = experiment: as above; conditions: Gynecologic cancer cell panel viability, ATPlite luminescence, 48 h, control line for the selectivity index; series mostly up to 57.5 µM
How it was run: as §3

JEG-3 = experiment: as above; conditions: Gynecologic cancer cell panel viability, ATPlite luminescence, 48 h; series mostly up to 57.5 µM
How it was run: as §3

HACAT [2] = experiment: qHTS assay to identify novel small-molecules to repurpose for Merkel cell carcinoma treatment (AID 1296009); conditions: MCC and control cell lines, CellTiter-Glo viability, 72 h; at 44.8 µM (top of the series) unless noted; also: nearly all actives have a fitted effect of over 60% in size; also: potency is read from the fitted curve at half-maximal effect
How it was run: as §2
% is scaled to controls: 0 for no effect and ±100 for the full control effect.

Cc1ccc(C(=O)Nc2cccc(C(F)(F)F)c2)cc1Nc1nc(-c2cccnc2)nc2c1cnn2C
inactive: max response (KB-3-1) -14.6% | Potency (MCC-13) | Potency (MKL-1) | Potency (MKL-2) | Potency (WaGa)
active: Potency (HEK293) 13.2 µM

NC(CO)(CO)CCc1ccc(Sc2cccc(OCc3ccccc3)c2)cc1Cl
inactive: Potency (MCC-13) | Potency (MCC-26)
active: Potency (HEK293) 10.5 µM | Potency (HaCat [1]) 26.4 µM | Potency (NIH3T3) 16.6 µM | Potency (MKL-1) 13.2 µM | Potency (MKL-2) 23.5 µM | Potency (WaGa) 5.26 µM

Nc1nc(F)nc2c1ncn2[C@@H]1O[C@H](COP(=O)(O)O)[C@@H](O)[C@H]1O
active: Potency (UISO) 13.2 µM | Potency (WaGa) 14.8 µM
inactive: max response (HEK293) -8.85% | outcome (KB-3-1) | Potency (MCC-26)

COc1ccc(Cc2ccc(NC(N)=O)cc2)cc1-c1cccc(Cl)c1
inactive: max response (HEK293) -15.8% | max response (KB-3-1) -9.2% | max response (NIH3T3) -1.6% | Potency (MCC-13) | Potency (MCC-26) | Potency (MKL-1) | Potency (MKL-2) | Potency (UISO) | Potency (WaGa) | Potency (C33A) | Potency (CAOV3) | Potency (CASKI) | Potency (Es-2) | Potency (HeLa) | Potency (Hek293T) | Potency (JEG-3)

CNC1CCC(N(Cc2cccc(-c3ccncc3)c2)C(=O)c2sc3c(F)ccc(F)c3c2Cl)CC1 (stereo not given)
inactive: outcome (HaCat [1]) | outcome (HACAT [2]) | Potency (MCC-13) | Potency (MCC-26) | Potency (WaGa) | Potency (C33A) | Potency (CASKI) | Potency (HeLa) | Potency (JEG-3)
active: Potency (HEK293) 13.2 µM and 13 µM

COc1ccc2cc(-c3nc(-c4ccc(S(C)=O)cc4)[nH]c3-c3ccncc3)ccc2c1 (stereo not given)
inactive: max response (HaCat [1]) -7.74% | outcome (HaCat [1]) | max response (KB-3-1) 4.38% | max response (NIH3T3) 3.08% | outcome (HACAT [2]) | Potency (MCC-13) | Potency (MCC-26) | Potency (MKL-1) | Potency (UISO) | Potency (WaGa) | Potency (C33A) | Potency (CASKI) | Potency (Es-2) | Potency (HeLa) | Potency (Hek293T) | Potency (JEG-3)

CC(C)n1cnc2c(NCCCCCCNC(=O)OC(C)(C)C)nc(NCCO)nc21
active: Potency (HEK293) 14.8 µM
inactive: max response (HaCat [1]) -3.35% | Potency (MCC-13) | Potency (MCC-26) | Potency (MKL-1) | Potency (MKL-2) | Potency (UISO)

COc1cccc2c1CCCC2CCCN1CCN(C2CCCCC2)CC1 (stereo not given)
active: Potency (HEK293) 14.8 µM
inactive: max response (HaCat [1]) -16.8% | Potency (MCC-13) | Potency (MCC-26) | Potency (MKL-1)

Clc1cc(Cl)cc(CNc2ncncc2-c2ccc3c(c2)OCO3)c1
inactive: Potency (MCC-13) | Potency (MCC-26) | Potency (MKL-2)
active: Potency (HEK293) 20.9 µM

C[C@H](NC(=O)c1sccc1OCc1ccc(Cl)cc1)c1ccccc1
inactive: Potency (MCC-13) | Potency (MCC-26) | Potency (MKL-1)
active: Potency (HEK293) 16.6 µM | Potency (KB-3-1) 20.9 µM

Nc1ncnc2c1nc(Cl)n2[C@@H]1O[C@H](CO)[C@@H](O)[C@@H]1O
active: Potency (HaCat [1]) 14.8 µM | Potency (NIH3T3) 26.4 µM
inactive: max response (HEK293) 0.527% | Potency (MCC-13)

COc1ccc(-c2oc3c(CC=C(C)C)c(OC4O[C@H](CO)[C@@H](O)[C@H](O)[C@@H]4O)cc(O)c3c(=O)c2OC2O[C@@H](C)[C@H](O)[C@@H](O)[C@@H]2O)cc1 (stereo not given in full)
active: Potency (HEK293) 18.7 µM
inactive: max response (NIH3T3) -16.5% | Potency (MCC-13) | Potency (MCC-26) | Potency (MKL-1) | Potency (WaGa)

CC1(C)S[C@H]2[C@H](NC(=O)[C@@H](N)c3ccc(O)cc3)C(=O)N2[C@@H]1C(=O)O
inactive: outcome (HaCat [1]) | outcome (KB-3-1) | max response (NIH3T3) 4.61% | outcome (HACAT [2]) | Potency (MCC-13) | Potency (MCC-26) | Potency (UISO)
active: Potency (MKL-2) 4.18 µM | Potency (WaGa) 2.64 µM

COC[C@@H](c1ccc(C(F)(F)F)cc1)N1CCN(C2(C)CCN(C(=O)c3c(C)ncnc3C)CC2)C[C@H]1C
inactive: max response (HaCat [1]) -0.948% | max response (KB-3-1) 5.03% | max response (NIH3T3) 4.62% | Potency (MCC-13) | Potency (MCC-26) | Potency (MKL-1) | Potency (MKL-2) | Potency (UISO) | Potency (WaGa) | Potency (C33A) | Potency (CASKI) | Potency (Es-2) | Potency (HeLa) | Potency (Hek293T) | Potency (JEG-3)

NC(=O)[C@@H](CCC(F)(F)F)N(Cc1ccc(-c2ncon2)cc1F)S(=O)(=O)c1ccc(Cl)cc1
inactive: max response (HaCat [1]) -0.733% | max response (KB-3-1) -20.8% | max response (NIH3T3) -26.9% | Potency (MCC-13) | Potency (MCC-26) | Potency (MKL-1) | Potency (MKL-2) | Potency (UISO) | Potency (WaGa)
